Inconclusive results are not listed. A call without a number means that no potency is given here. Active and inactive are the calls of the source. Calls follow the shape of the full dose curve.
Each molecule was assayed against 5-hydroxytryptamine receptor 2A (Homo sapiens) (UniProt P28223) (assay: 5-hydroxytryptamine receptor 2A (HTR2A) small molecule antagonists, cell-based qHTS assay (AID 1963586; also: nearly all actives have a fitted effect of over 45% in size)). Conditions: HTR2A-CHO cells, DOI-induced calcium flux, fluorescence; series mostly up to 61.5 µM.
Sequence of 5-hydroxytryptamine receptor 2A (Homo sapiens) (P28223 whole entry, looked up): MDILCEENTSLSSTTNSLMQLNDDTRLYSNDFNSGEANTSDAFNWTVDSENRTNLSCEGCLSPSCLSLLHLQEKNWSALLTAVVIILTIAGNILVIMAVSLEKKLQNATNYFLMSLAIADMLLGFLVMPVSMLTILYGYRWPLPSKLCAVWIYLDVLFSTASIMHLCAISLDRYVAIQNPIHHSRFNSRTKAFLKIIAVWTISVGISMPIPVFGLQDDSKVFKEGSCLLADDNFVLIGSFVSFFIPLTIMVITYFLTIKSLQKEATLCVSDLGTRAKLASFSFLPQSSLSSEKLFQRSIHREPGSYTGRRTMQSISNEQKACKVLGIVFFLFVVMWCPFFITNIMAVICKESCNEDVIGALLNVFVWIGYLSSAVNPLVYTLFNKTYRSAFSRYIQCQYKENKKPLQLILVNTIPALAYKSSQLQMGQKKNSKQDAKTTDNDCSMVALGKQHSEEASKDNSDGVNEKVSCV
Excerpt: National Center for Advancing Translational Sciences [NCATS]
Division of Preclinical Innovation [DPI]
U.S. Environmental Protection Agency [EPA]
National Institutes of Environmental Health Sciences [NIEHS]
National Toxicology Program [NTP]
U.S. Food and Drug Administration [FDA]
The HTR2A receptor is a subtype of the 5-HT2 receptor that belongs to the serotonin receptor family and is a G protein-coupled receptor (GPCR). The HTR2A-CHO cell line stably expressing human 5-hydroxytryptamine receptor 2A (HTR2A) can be used for screening antagonists of interactions between 5-HT2 and its ligands. The HTR2A-CHO calcium flux assay is a homogeneous fluorescence-based assay for detecting the intracellular calcium level using FDSS kinetic plate reader system.
Tox21 Assay Protocol Summary:
HTR2A-CHO cells were dispensed at 2000 cells/3uL/well in 1536-well black-clear bottom plates using a Multidrop Dispenser. After the assay plates were incubated at a 37 C/5% CO2 incubator for 18 h, 3 uL of Dye Loading Buffer was transferred to the assay plate by a Flying Reagent Dispenser. The assay plates were incubated at 37 C for 1h. For antagonist mode, 23 nL of compounds dissolved in DMSO, positive controls or DMSO only was transferred to the assay plate by a pin tool. After 5 min incubation at room temperature, 1.5 uL of 4-Iodo-2,5-dimethoxy-alpha-methylbenzeneethanamine hydrochloride (DOI) at 4nM was added to each well. The fluorescence intensity in the plates was measured using FDSS 7000EX kinetic plate reader for 3 min at 1 sec intervals.

Structure (SMILES) | Potency
CC(CN(C)C)C(C)(O)Cc1ccc(Cl)cc1 (stereo not given) | inactive
CN(C)c1ccc(CCO)cc1 | inactive
CCc1ccc(CC)cc1 | inactive
CCOC(=O)C(=O)c1csc(NC=O)n1 | inactive
CC1(C)CCC(C)(C)c2cc(NC(=O)c3ccc(C(=O)O)cc3)ccc21 | inactive
CCOC(=O)C(=O)OCC | inactive
CC(N)C(=O)OC(C)(C)Cc1ccc(Cl)cc1 (stereo not given) | inactive
C[C@H](N)C(=O)N[C@@H](C)C(=O)NC1[C@H]2CN(c3nc4c(cc3F)c(=O)c(C(=O)O)cn4-c3ccc(F)cc3F)C[C@@H]12 (stereo not given in full) | inactive
CC(C)Cc1nccs1 | inactive
O=C(O)C(Cc1cc(I)c(O)c(I)c1)c1ccccc1 (stereo not given) | inactive
OCC(CO)(CO)COCC(CO)(CO)CO | inactive
Nc1cc(Cl)c(O)c(Cl)c1 | inactive
CCc1cccc(CC)c1NC(=O)CN(CC(=O)O)CC(=O)O | inactive
CCCCCCCCCC(=O)OCC | inactive
C[C@]12CCC(=O)C=C1CC[C@@H]1[C@@H]2[C@@H](O)C[C@@]2(C)[C@H]1CC[C@]2(O)C(=O)COC(=O)CCC(=O)O | inactive
O=C(O)c1cc(Cl)cc(Cl)c1O | inactive
CCOC(=O)COc1ccc(C)cc1 | inactive
CCN(CC)c1ccc2c(-c3ccc(S(=O)(=O)O)cc3S(=O)(=O)[O-])c3ccc(=[N+](CC)CC)cc-3oc2c1 | inactive
COC(=O)c1ccc(OC)cc1 | inactive
CC1=NN(c2ccc(C(=O)O)cc2)C(=O)C1 | inactive

Structure (SMILES) | Potency
CN=C(NC#N)NCCSCc1csc(N=C(N)N)n1 | inactive
CCN1CCCC1CN (stereo not given) | inactive
CCN(CC)C(=O)/C(C#N)=C/c1cc(O)c(O)c([N+](=O)[O-])c1 | inactive
CC(=O)CC(=O)Nc1ccc(C)cc1C | inactive
CCCCCCCC[P+](CCCCCCCC)(CCCCCCCC)CCCCCCCC | inactive
O=CNNC=O | inactive
CC(=O)c1ccc2ccc3ccccc3c2c1 | inactive
CSc1nc(NC2CC2)nc(NC(C)(C)C)n1 | inactive
Cc1ccc(N)nc1 | inactive
CCCCCCCCCC=O | inactive
Cc1ccccc1C#N | inactive
CC(=O)c1ccc(Cl)c(Cl)c1Cl | inactive
CCCCCCCCC(=O)Cl | inactive
COCCCCCCCCOCCC[Si](C)(O[Si](C)(C)C)O[Si](C)(C)C | inactive
CCOc1cc(OCC)c(C(=O)CCC(=O)O)cc1OCC | inactive
C1CCN(CN2CCCCC2)CC1 | inactive
O=C(O)Cc1csc(-c2ccc(Cl)cc2)n1 | inactive
O=C(/C=C/c1ccccc1)OCCCc1ccccc1 | inactive
C=C1C[C@@]23CC[C@H]4[C@@](C)(CCC[C@@]4(C)C(=O)O[C@@H]4O[C@H](CO)[C@@H](O)[C@H](O)[C@H]4O)[C@@H]2CC[C@]1(O[C@@H]1O[C@H](CO)[C@@H](O)[C@H](O[C@@H]2O[C@H](CO)[C@@H](O)[C@H](O)[C@H]2O)[C@H]1O[C@@H]1O[C@H](CO)[C@@H](O)[C@H](O)[C@H]1O)C3 | inactive
CCCCCCCCCCCC(=O)Cl | inactive
